# Laboratory results published in PubChem BioAssay (NCI).
# About 83,000 compounds went through this panel and 20% of them were active in at least one assay; those are over-represented in the sample as a whole.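 Treatment: one concentration, 48 hours, 96-well format. Scoring: percent growth, with anything below 10 considered active.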 A number with no mark means an inactive call. The source made the active and inactive calls.
# Columns and labels:
# Assay in all cases: NCI-60 one-dose screen, 48 h (100 = growth as untreated, 0 = no growth, -100 = all killed)
# Settings in all cases: 10 µM unless noted
# NCI-H23 lung = tested on: NCI-H23 lung
# NCI-H322M lung = tested on: NCI-H322M lung
# HOP-62 NSCLC = tested on: HOP-62 NSCLC
# NCI-H460 lung = tested on: NCI-H460 lung
# HOP-92 NSCLC = tested on: HOP-92 NSCLC
# NCI-H522 lung = tested on: NCI-H522 lung
# A549/ATCC NSCLC = tested on: A549/ATCC NSCLC
# 786-0 renal = tested on: 786-0 renal
# COLO 205 colon = tested on: COLO 205 colon
# DU-145 prostate = tested on: DU-145 prostate
# MALME-3M melanoma = tested on: MALME-3M melanoma
# MDA-MB-231 breast = tested on: MDA-MB-231 breast
# SF-268 CNS = tested on: SF-268 CNS
# SF-295 CNS = tested on: SF-295 CNS
# SF-539 CNS = tested on: SF-539 CNS
# UACC-257 melanoma = tested on: UACC-257 melanoma
# M14 melanoma = tested on: M14 melanoma
# HCT-15 colon = tested on: HCT-15 colon
# K-562 leukemia = tested on: K-562 leukemia
# RXF 393 renal = tested on: RXF 393 renal
Structure (SMILES),growth (NCI-H23 lung),growth (NCI-H322M lung) [%],growth (HOP-62 NSCLC),growth (NCI-H460 lung),growth (HOP-92 NSCLC),growth (NCI-H522 lung),growth (A549/ATCC NSCLC) [%],growth (786-0 renal) [%],growth (COLO 205 colon),growth (DU-145 prostate) [%],growth (MALME-3M melanoma),growth (MDA-MB-231 breast),growth (SF-268 CNS) [%],growth (SF-295 CNS),growth (SF-539 CNS),growth (UACC-257 melanoma),growth (M14 melanoma),growth (HCT-15 colon),growth (K-562 leukemia),growth (RXF 393 renal) [%]
COc1cc(C2C(C#N)=C(N)OC3=C2C(=O)c2ccccc2C3=O)cc(OC)c1OC (centres undefined),31.4%,48.1,7.45% (active),9.57% (active),80.6%,-18.6% (active),41,35.6,89%,25.1,47.8%,36.4%,39.5,23.2%,-19.6% (active),50.5%,12.3%,20.1%,–,–
COc1cccc2c(=O)c3c(sc12)c(NCCCNCCO)nc1ccccc13,63.1%,53.4,44.4%,-75.1% (active),10.2%,60.9%,34.5,56.3,–,41.4,81.2%,23.9%,48.2,73%,64.9%,84.5%,41.9%,25.6%,-46.9% (active),44.5
Cc1ccc(C)c(-c2csc(Nc3ccc(C)c(C)c3)n2)c1,57%,91.1,62.3%,38.5%,27.1%,65.3%,43.6,65.9,-54.6% (active),–,-86.3% (active),39.5%,75.5,-79.5% (active),25.1%,-58.6% (active),-81.3% (active),12.4%,-36.5% (active),21.8
O=C(/C=C/c1ccc(Cl)cc1)c1ccc(Nc2nc(NCCO)nc(Nc3ccc(Cl)cc3)n2)cc1,87.6%,86.7,80.3%,54.3%,63.1%,77.8%,51.2,26.9,–,67.7,90.3%,62.4%,60.2,87.2%,64.8%,95.8%,64.1%,25.9%,37.6%,54.3
Nc1ccc(-c2nc3cc(Oc4ccc(Oc5ccc6[nH]c(-c7ccc(N)cc7)nc6c5)cc4)ccc3[nH]2)cc1,78.6%,118,107%,95.2%,104%,73.7%,96.8,92,75%,–,81.4%,103%,113,63.4%,102%,95.8%,94%,100%,94.9%,107
COc1cc2nc(NC3CCCC3)nc(NC3CCN(C(C)C)CC3)c2cc1OC,88.7%,100,89.3%,71.8%,47.8%,62.6%,75.7,80.7,–,74.8,76.4%,24.8%,88.7,96.5%,59.6%,79.9%,-80.4% (active),79.2%,-4.9% (active),18
OCCNc1nc(Nc2ccc(C3=NN(c4cc(Cl)cc(Cl)c4)C(c4ccc(C(F)(F)F)cc4)C3)cc2)nc(N2CCOCC2)n1 (centres undefined),76%,80.3,74.5%,46.4%,98.6%,85.3%,59.2,42.7,–,82.7,90%,59.7%,74.1,71%,54.3%,94.5%,90.5%,49.3%,53.9%,19.7
Nc1nc2c(ncn2[C@@H]2O[C@H](CS)[C@@H](O)[C@H]2O)c(=O)[nH]1,102%,93.3,100%,102%,103%,97.4%,96.6,106,–,105,97.5%,99.3%,99.7,98.2%,102%,94.7%,102%,101%,97.2%,111
O=C1c2ccc3c4c(ccc(c24)C(=O)N1CCCCO)C(=O)N(CCCCO)C3=O,80.5%,90.9,83.9%,89.6%,16%,-13.4% (active),45.6,67.8,5.81% (active),–,-7.29% (active),64.6%,81.3,46.8%,68.3%,-61% (active),23.2%,48.5%,4.34% (active),15.1
Clc1ccc(Nc2scc3[n+]2CCC3)cc1,92.7%,101,99.8%,102%,81%,93.5%,92.4,94.9,120%,101,95.9%,95.9%,93.2,94.5%,97.1%,94%,103%,93.4%,–,–
Cn1nc(C(F)(F)F)c(-c2ccc(Cl)c(C(F)(F)F)c2)c1-c1ccc(OCc2ccc(Cl)cc2)cc1O,-6.46% (active),18.1,50.5%,6.25% (active),-22.4% (active),-13.7% (active),12.8,28.4,24.5%,19,12.2%,8.7% (active),26,12.8%,34.4%,2.35% (active),35.4%,8.53% (active),–,–
COc1ccc(-c2nocc2-c2cccs2)cc1,105%,102,101%,102%,86.6%,98.5%,99.3,103,115%,107,106%,92.8%,101,95.1%,101%,118%,111%,99.1%,–,–
O=C1CCC(N2C(=O)c3cccc(NCCCCCCOc4ccc(Nc5nccc(Nc6ccccc6)n5)cc4)c3C2=O)C(=O)N1 (centres undefined),62.6%,91.6,84.2%,83.6%,84.1%,76.6%,81.6,91.9,–,97.8,76.7%,86.6%,88.7,73.3%,89.1%,73.1%,88.1%,86.7%,46.8%,94.7
Cn1cc(-c2ccc3ncc(-c4ccc(CC(=O)Nc5cc(C(C)(C)C)no5)cc4)nc3c2)cn1,36.6%,20.6,42.5%,22.8%,46.3%,41.6%,33.7,39.2,–,34.3,25%,28.7%,36,47.2%,27.3%,61.2%,34.6%,16.3%,22.5%,32.3
O=C(Cn1cc(COc2ncnc3c2cnn3-c2ccccc2)nn1)Nc1cccc2ccccc12,89%,93.2,90.5%,93.7%,82.3%,81.1%,92.3,103,–,97.9,93.6%,95%,92.6,99.4%,90%,95.9%,105%,96.9%,94.6%,94.8
COc1ccc(N2C(=O)CC(c3cc(OC)c(OC)c(OC)c3)C3C2=NC(=O)N3C)cc1 (centres undefined),110%,105,108%,108%,105%,97.5%,104,103,101%,106,105%,109%,100,101%,97.9%,98.2%,105%,102%,–,–
